Source: PubChem
An excerpt weighted towards active compounds, which were near 2.9% of everything screened.
PLC-beta3 inh = inhibitors of human phospholipase C beta3. Q01970. Purified PLC-beta3, fluorogenic substrate, fluorescence. inhibition, % at 12.2 µM. hit rate 0.18% among 370,000. AID 720704; in the data active = inhibition above about 11%;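 also: 0% = median of compound wells on plate and 100% = full blocker control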
ADAM10 inh = inhibits human ADAM10; hit rate 0.62% among 370,000; recombinant ADAM10, EDANS/DABCYL FRET peptide cleavage, 3 h; AID 720582; inhibition, % at 7 µM; O14672;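 active = inhibition above a per-campaign cutoff equal to the mean of compounds falling between control-based bounds plus 3 SD, cut at about 20% in these data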;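 also: 0% = DMSO wells while the 100% control is not disclosed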
PLCg1 inh = inhibitors of human phospholipase C gamma1 | purified PLC-gamma1, fluorogenic substrate, fluorescence | AID 720700 | P19174 | hit rate 0.84% among 370,000 | inhibition, % at 12.2 µM; in the data active = inhibition above about 9.5%
ADAM17 inh = inhibits human ADAM17 | P78536 | recombinant ADAM17, EDANS/DABCYL FRET peptide cleavage | inhibition, % at 6.95 µM | hit rate 0.83% among 370,000;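 active = inhibition above the mean of compounds lying between control limits plus 3 SD, set per campaign, cut at about 8.5% in these data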;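 also: 0% = DMSO-only wells as the low control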
Target sequence (P78536 215-824 limits assumed): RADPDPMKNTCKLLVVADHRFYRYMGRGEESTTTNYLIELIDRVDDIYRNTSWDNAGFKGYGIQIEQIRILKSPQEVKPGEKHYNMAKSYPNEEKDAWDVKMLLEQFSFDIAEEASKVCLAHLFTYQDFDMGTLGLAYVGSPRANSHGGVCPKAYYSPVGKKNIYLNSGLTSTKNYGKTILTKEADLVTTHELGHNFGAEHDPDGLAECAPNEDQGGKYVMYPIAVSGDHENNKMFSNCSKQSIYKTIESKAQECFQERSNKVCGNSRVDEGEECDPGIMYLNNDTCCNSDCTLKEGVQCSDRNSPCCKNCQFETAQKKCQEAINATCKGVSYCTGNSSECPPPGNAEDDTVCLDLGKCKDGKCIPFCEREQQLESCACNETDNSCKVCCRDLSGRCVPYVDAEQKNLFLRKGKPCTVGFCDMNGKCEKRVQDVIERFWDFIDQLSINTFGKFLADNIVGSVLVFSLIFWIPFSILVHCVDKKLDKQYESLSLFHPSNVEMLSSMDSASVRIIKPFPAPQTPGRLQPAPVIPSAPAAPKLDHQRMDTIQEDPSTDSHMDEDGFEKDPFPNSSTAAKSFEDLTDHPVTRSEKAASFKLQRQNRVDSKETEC
KLK7 zymogen act = proKLK7 (human) activation, primary screen. P49862. purified proKLK7, EDANS-DABCYL substrate fluorescence; 100% is mature enzyme control, 0% vehicle. activation, % at 7 µM. hit rate 0.9% among 370,000;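 active = activation above the mean of all tested compounds plus 3 SD, computed per campaign excluding outliers beyond control limits, cut at about 13% in these data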
proKLK7 act conf = proKLK7 activation, confirmation. shares compounds with KLK7 zymogen act. purified proKLK7, EDANS-DABCYL substrate fluorescence; scaled: vehicle 0, mature enzyme 100. activation, % at 7 µM. hit rate 68% among 3,200;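 active = activation, as change over the incubation, above the mean of all tested compounds plus 3 SD, cut at about 13% in these data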
EDANS interfere = optically interferes with EDANS-DABCYL signal, flagging KLK7 hits | shares compounds with KLK7 zymogen act | EDANS-DABCYL substrate fluorescence interference, no enzyme, 4 h; solvent 0%, active enzyme control 100% | activation, % at 7 µM | hit rate 80% among 3,200 | AID 686952;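 active = activation above the all-compound mean plus 3 SD, ignoring values outside control-based bounds, cut at about 4.8% in these data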;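 also: value is the 4 h activation minus the activation read at time zero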
An asterisk follows results filed as active; i = inactive; · = not tested or not shown.

SMILES | PLC-beta3 inh | ADAM10 inh | PLCg1 inh | ADAM17 inh | KLK7 zymogen act | proKLK7 act conf | EDANS interfere
Cc1cc(=O)oc2cc3c(cc12)OCCN3 | i | i | i | i | 67* | 76* | 83*
COc1ccc(OC)c(C(c2c(C)[nH][nH]c2=O)c2c(C)[nH][nH]c2=O)c1 | -12 | -21 | -5 | -9 | 13* | 20* | 20*
CC1CCCC(C)N1CCCNC(=O)c1cc2c(s1)-c1ccccc1OC2 (stereo not drawn) | i | i | i | i | 69* | 62* | 63*
COC(=O)[C@]12C[C@H](CC(=O)N3CCN(C(=O)c4ccco4)CC3)C(=O)N(CCc3ccc(OC)c(OC)c3)C1=C[C@H](COCc1ccccc1)O[C@@H]2C | 6 | 1 | 3 | 2 | -1 | · | ·
CCCCNC(=S)N/N=C/c1ccccc1F | 0 | 4 | -2 | 2 | -1 | · | ·
Cc1cc(=O)oc2cc3c(cc12)OCO3 | i | i | i | i | 36* | 67* | 74*
CS(=O)(=O)NN1C(=O)c2ccccc2NC1c1cccc(O)c1 (stereo not drawn) | i | i | -500 | -283 | 63* | 17* | 19*
COc1ccc2c(c1OC)C(=O)OC2CC(=O)c1ccc2c(c1)OCO2 (stereo not drawn) | -30 | 2 | -20 | 2 | 18* | 12 | 12*
Cn1c(C(=O)N2COCC2(C)C)cc2c(=O)n3ccccc3nc21 | i | i | i | i | 48* | 74* | 70*
COc1ccc(-c2oc3c(c2C#CC(C)(C)O)C(OC)CCC3)cc1 (stereo not drawn) | -219 | i | -160 | -266 | 23* | -15 | -22
NC(=O)c1cc2ccc(O)cc2oc1=NCc1ccccc1 | i | i | i | i | 69* | 117* | 125*
CCOC(=O)C1(Cc2ccccc2)CCCN(C(=O)c2cnn(CC)c2)C1 (stereo not drawn) | -6 | 1 | 1 | 2 | 1 | · | ·
CNS(=O)(=O)c1ccc2c3c(cccc13)C(=O)N2C | i | -371 | i | -144 | 35* | 55* | 66*
O=C(O)c1cc(-c2cccs2)nc2cc3c(cc12)OCCO3 | i | i | i | i | 30* | 42* | 50*
O=C(Nc1ncc2c(n1)-c1ccccc1OC2)c1ccccc1Cl | -397 | i | -271 | i | 16* | 0 | -2
C=CCC[C@@H](Cc1ccc(F)cc1)C(=O)OC[C@H](Cc1c[nH]c2ccccc12)NC(=O)[C@@H](CC=C)CC(=O)N[C@H](CO)Cc1ccccc1 | 2 | 3 | 0 | -1 | 0 | · | ·
CN1CCCN(C(=O)CN2C(=O)CC(C)(C)S(=O)(=O)c3ccccc32)CC1 | 2 | -13 | 1 | 1 | 1 | · | ·
CCc1cc2c(nc1CC)CCCN2C | -445 | -422 | -334 | -115 | 30* | -47 | -46
N#CCCn1nc2c(c1N)CCC2 | 4 | -6 | -3 | -3 | 0 | · | ·
Oc1ccc(C=Nc2cccc3ncccc23)c(O)c1 | -110 | -10 | -105 | 3 | -2 | · | ·
COC(=O)c1c(-c2ccc(OC)cc2)c2c(c3c4cc(F)ccc4n(S(=O)(=O)c4ccc(C)cc4)c13)C(=O)N(C)C2 | -75 | -15 | -55 | -7 | 0 | · | ·
N#Cc1ccc(NCCCN2CCC(C(O)(c3ccccc3)c3ccccc3)CC2)cc1 | 4 | 2 | 2 | 0 | 1 | · | ·
COC(=O)[C@]12C[C@H](CC(=O)NCc3ccc(OC)c(OC)c3)C(=O)N(Cc3cccc4ccccc34)C1=C[C@H](C(C)C)O[C@@H]2C1CC1 | 2 | 6 | -1 | 3 | 0 | · | ·
COC(=O)c1c(C)nc2nonc2c1N | i | -294 | i | -105 | 14* | 47* | 49*
Cc1cccc(-c2cccc3c4c([nH]c23)[C@@H]2C[C@H](N(C)C(=S)NCCc3ccccc3)[C@H]([C@H](C)O)CN2CC4)c1 | -299 | -35 | -238 | -10 | 0 | · | ·
SMILES | PLC-beta3 inh | ADAM10 inh | PLCg1 inh | ADAM17 inh | KLK7 zymogen act | proKLK7 act conf | EDANS interfere
Cc1nc2nc(-c3cccs3)cn2nc1C | i | i | i | -194 | 68* | 68* | 66*
COCCCn1c(=N)c(C(=O)NC2CCCCC2)cc2c(=O)n3ccccc3nc21 | i | i | i | i | 150* | 4 | -3
CC(C)(/C=N/O)N(O)C=C1C=CC(=O)C=C1 | -3 | -5 | 3 | -7 | 0 | · | ·
COc1ccc(-c2cc(C(=O)OCC(=O)N3CCCC3)c3ccccc3n2)cc1 | i | -209 | i | -66 | 17* | -18 | -28
CN(CCO)C1CN(Cc2cn(Cc3ccccc3C(F)(F)F)nn2)S(=O)(=O)C1 (stereo not drawn) | -3 | -15 | 7 | -9 | -1 | · | ·
Cc1ccc(C(=O)Nc2ccc(NC(=O)c3ccc(C)o3)cc2)o1 | 1 | 0 | 0 | -2 | 29* | 31* | 18*
Cc1ccc(-c2c(C#N)c(N)n(-c3ccc(C)cc3)c(=O)c2C#N)cc1 | -8 | -4 | -6 | 1 | 21* | 187* | 270*
Cc1cccc(C2=NN(c3ccccc3)[C@@H](C(=O)N3CCOC3=O)[C@@H]2C)c1 | -49 | -62 | -32 | -17 | 26* | 114* | 70*
Cc1ccc(CSc2nnc(-c3cccs3)o2)cc1C | -1 | 3 | 1 | 3 | 0 | · | ·
CC1CCN(Cc2cc(=O)oc3cc(O)c(Cl)cc23)CC1 | i | i | i | i | 48* | 70* | 71*
CNc1cncc(-c2ccc(C)cc2)n1 | i | i | -409 | i | 30* | 41* | 41*
Cc1nc(C(=O)O)sc1C1(C)CC(c2cccc([N+](=O)[O-])c2)=NO1 (stereo not drawn) | -1 | 0 | -1 | -4 | 0 | · | ·
CN(C)CCCN(C(=O)/C=C/c1cccs1)c1nc2ccc(F)cc2s1 | -13 | -5 | -7 | -5 | 35* | 154* | 232*
COc1ccccc1-c1nnc(N)s1 | -15 | -193 | -12 | -45 | 0 | · | ·
CC(C)NC[C@H](O)c1ccc(O)c(O)c1 | 1 | -7 | 0 | -8 | 47* | 49* | 51*
CCN=C1NC(c2ccc(F)cc2)C(C(=O)OC)=C(C)N1Cc1ccccc1C(F)(F)F (stereo not drawn) | 0 | -13 | 0 | -4 | 0 | · | ·
CN(Cc1cnc2nc(N)nc(N)c2n1)c1ccc(C(=O)N[C@@H](CCC(=O)O)C(=O)O)cc1 | i | i | i | -411 | 18* | -9 | -13
COc1ccccc1-c1cccc2c3c([nH]c12)[C@@H]1C[C@H]2[C@@H](C(=O)N1CC3)[C@H](C)ON2C | -73 | -129 | -54 | -36 | 0 | · | ·
